Test systems include DU-145 prostate; K-562 leukemia; MALME-3M melanoma; MDA-MB-231 breast; RXF 393 renal; SF-268 CNS; SF-295 CNS; SF-539 CNS; UACC-257 melanoma; M14 melanoma; HCT-15 colon; HT29 colon; SNB-75 CNS; SNB-19 CNS; U251 CNS; PC-3 prostate; SK-MEL-5 melanoma; UACC-62 melanoma; LOX IMVI melanoma; SK-MEL-28 melanoma.
What all share (assay): NCI-60 one-dose screen, 48 h (100 = growth as untreated, 0 = no growth, -100 = all killed)
Common to all, as to conditions: 10 µM unless noted

Each structure is given as a SMILES string. The panel holds about 83,000 compounds, 20% with a hit somewhere; the sample as a whole holds those more often.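 Percent growth is the endpoint: 0 to 100 indicates growth inhibition (40 means 60% inhibition), 0 means no net growth, and negative values indicate cell death.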 Values without a mark were called inactive. Calls of active or inactive are those of the source. How the source made its calls: active means growth percent below 10; inactive means the rest.

As to `Cc1ccc(OCc2occc2C(=O)N2CCOCC2)cc1`, the growth with DU-145 prostate is 103%; with K-562 leukemia it was 98.9%; in the assay with MALME-3M melanoma it was 102%; with MDA-MB-231 breast it was 109%; in the assay on RXF 393 renal, 99.8%; with SF-268 CNS, 97.5%. Moreover, the growth is 96.3% with SF-295 CNS; 100% in the assay on SF-539 CNS; 116% in the assay on UACC-257 melanoma; 99.3% in the assay with M14 melanoma; 100% in the assay on HCT-15 colon; 108% with HT29 colon. The growth with SNB-75 CNS is 81.8%; in the assay with SNB-19 CNS it was 99.8%; in the assay on U251 CNS, 103%; in the assay on PC-3 prostate, 107%; in the assay on SK-MEL-5 melanoma it was 100%; in the assay on UACC-62 melanoma it was 97.9%. Moreover, the growth with LOX IMVI melanoma was 108%; in the assay on SK-MEL-28 melanoma, 110%.

Consider `Cc1cc(=O)[nH]c(O)c1C#N`, for which the growth was 108% in the assay on DU-145 prostate; 99.2% with K-562 leukemia; 105% in the assay on MALME-3M melanoma; 98.2% in the assay with MDA-MB-231 breast; 114% in the assay on RXF 393 renal; 103% in the assay with SF-268 CNS. In addition, the growth in the assay on SF-295 CNS is 102%; in the assay on SF-539 CNS it was 97%; in the assay on UACC-257 melanoma, 100%; with M14 melanoma it was 94.4%; with HCT-15 colon, 103%; in the assay with HT29 colon, 110%. In addition, the growth is 87% in the assay on SNB-75 CNS; 101% with SNB-19 CNS; 100% with U251 CNS; 97.1% with PC-3 prostate; 102% with SK-MEL-5 melanoma; 91.7% in the assay with UACC-62 melanoma. Besides, in the assay with SK-MEL-28 melanoma, the growth was 108%.

On to `CC1=C(C)C(=O)C(Nc2cccc(C(F)(F)F)c2)=C(Br)C1=O`, for which the growth was 105% in the assay on DU-145 prostate; -17.9% (active) in the assay on K-562 leukemia; 101% with MALME-3M melanoma; 69.2% with MDA-MB-231 breast; 105% in the assay with RXF 393 renal; 97.7% in the assay on SF-268 CNS. Further, the growth in the assay with SF-295 CNS is 106%; in the assay on SF-539 CNS it was 96%; in the assay with UACC-257 melanoma, 88.1%; with M14 melanoma it was 99%; with HCT-15 colon, 82.7%; in the assay on HT29 colon it was 106%. In addition, the growth is 62.2% in the assay on SNB-75 CNS; 91.1% with SNB-19 CNS; 87.4% with U251 CNS; 71% with PC-3 prostate; 81.3% in the assay on SK-MEL-5 melanoma; 80.8% with UACC-62 melanoma. Moreover, in the assay on SK-MEL-28 melanoma, the growth is 105%.

Turning to `CC(C)=CCC[C@](C)(O)[C@H]1CC[C@]2(C)[C@@H]1CC[C@@H]1[C@@]3(C)CC[C@H](N)C(C)(C)[C@@H]3CC[C@]12C`, the growth in the assay with DU-145 prostate is 72.2%; in the assay with K-562 leukemia it was -41.2% (active); in the assay on MALME-3M melanoma it was 107%; in the assay with MDA-MB-231 breast it was 85.4%; in the assay with RXF 393 renal, 53.2%; in the assay on SF-268 CNS, 86%. Moreover, the growth was 93.2% in the assay with SF-295 CNS; 87.9% with SF-539 CNS; 94% in the assay with UACC-257 melanoma; 92.9% in the assay on M14 melanoma; 20.3% with HCT-15 colon; 59.6% in the assay on HT29 colon. Moreover, the growth in the assay with SNB-75 CNS is 87.2%; in the assay with SNB-19 CNS it was 81.2%; in the assay with U251 CNS it was 48.2%; in the assay on PC-3 prostate, 68.3%; with SK-MEL-5 melanoma, 84.2%; in the assay with UACC-62 melanoma, 91%. Also, the growth in the assay on LOX IMVI melanoma is -82.5% (active); with SK-MEL-28 melanoma, 108%.

Regarding `CCN(CC)c1ccc(/C=N/NC(=O)c2ccc(S(N)(=O)=O)cc2)cc1`, the growth in the assay with DU-145 prostate is 34.7%; in the assay on K-562 leukemia, 14.7%; with MALME-3M melanoma, 8.81% (active); in the assay on MDA-MB-231 breast, 38.3%; with RXF 393 renal, -6.07% (active); with SF-268 CNS, 29.4%. For the same compound, the growth with SF-295 CNS is 16%; with SF-539 CNS, 17%; in the assay on UACC-257 melanoma, 2.22% (active); in the assay with M14 melanoma, -1.23% (active); in the assay on HCT-15 colon, 20.4%; in the assay on HT29 colon, 30.8%. The growth was 71.1% in the assay with SNB-75 CNS; 36.9% in the assay with SNB-19 CNS; 33.5% with U251 CNS; 43.8% with PC-3 prostate; -0.119% (active) in the assay on SK-MEL-5 melanoma; 15.7% with UACC-62 melanoma. Besides, the growth in the assay on LOX IMVI melanoma was 0.095% (active); with SK-MEL-28 melanoma it was 22.5%.

For `Nc1cc(C(=O)N/N=C\c2ccc(OC(F)F)c(OC3CCCC3)c2)nn1CC(O)c1ccccc1` (stereo not drawn), the growth with DU-145 prostate is 105%; in the assay on K-562 leukemia it was 88.4%; in the assay with MALME-3M melanoma, 112%; with MDA-MB-231 breast, 97.5%; in the assay on RXF 393 renal, 96.3%; in the assay with SF-268 CNS it was 100%. Besides, the growth in the assay on SF-295 CNS was 101%; in the assay with SF-539 CNS it was 98.6%; in the assay with UACC-257 melanoma it was 104%; in the assay on M14 melanoma it was 110%; in the assay on HCT-15 colon, 99.1%; in the assay on HT29 colon it was 98.2%. Moreover, the growth was 84.1% in the assay with SNB-75 CNS; 96.4% in the assay with SNB-19 CNS; 94.7% with U251 CNS; 80.7% in the assay with PC-3 prostate; 97.1% in the assay with SK-MEL-5 melanoma; 89.4% with UACC-62 melanoma. For the same compound, the growth was 99.1% in the assay on LOX IMVI melanoma and 115% in the assay with SK-MEL-28 melanoma.

On to `COc1ccc(CC(C)=C(c2ccc(OCCN3CCCC3)cc2)c2ccc(OCCN3CCCC3)cc2)cc1`, for which the growth was -88.6% (active) in the assay on DU-145 prostate; 1.41% (active) in the assay on K-562 leukemia; -82.9% (active) in the assay on MALME-3M melanoma; -83.9% (active) with MDA-MB-231 breast; -95.3% (active) in the assay on RXF 393 renal; -64.4% (active) with SF-268 CNS. The growth is -87.7% (active) in the assay with SF-295 CNS; -90.1% (active) in the assay with SF-539 CNS; -86.6% (active) in the assay with UACC-257 melanoma; -87.5% (active) with M14 melanoma; -85.2% (active) in the assay with HCT-15 colon; -77.6% (active) with HT29 colon. Besides, the growth was -76.7% (active) in the assay on SNB-75 CNS; -81% (active) in the assay on SNB-19 CNS; -70.1% (active) in the assay on U251 CNS; -73.2% (active) in the assay with PC-3 prostate; -96.1% (active) with SK-MEL-5 melanoma; -88.8% (active) in the assay on UACC-62 melanoma. In addition, the growth was -86.6% (active) in the assay on LOX IMVI melanoma and -92.2% (active) in the assay on SK-MEL-28 melanoma.

Values taken from PubChem BioAssay (NCI).
